Screening data deposited in PubChem BioAssay by several laboratories.
An excerpt weighted towards active compounds, which were near 10% of everything screened.
HCT116 PTEN-null – growth suppression of PTEN-null HCT116, primary screen, cell-based, CellTiter-Glo | HCT116 PTEN-null viability, 60 h; hits give low values | viability, % at 10 µM | 1.2% of 140,000 active | AID 827, 2007;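 active means viability at or below a set limit, 4 SD under the median of all tested compounds, cut at about 3.7% in these data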;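 further: PTEN knockout HCT116 line with beta catenin targeted HCT116 as companion control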
Lmaj promast – Leishmania major promastigote growth inhibition, primary screen; 9% of 200,000 active; Leishmania major promastigotes, resazurin fluorescence viability; inhibition, % at 10 µM; AID 1063, 2008; in the data active means inhibition above about 50%;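 further: promastigotes grown with compound for 44 hours at 28 °C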
p97 ATPase inh – inhibitors of human p97 ATPase, primary screen, biochemical; Transitional endoplasmic reticulum ATPase (Homo sapiens), P55072; 0.42% of 220,000 active; recombinant p97 ATPase, Kinase-Glo ATP luminescence, 3 h; inhibition, % at 8 µM; AID 1481, 2009; in the data active means inhibition above about 15%;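 further: 0% = DMSO vehicle and 100% = wells lacking enzyme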
Target sequence (P55072 whole entry, looked up): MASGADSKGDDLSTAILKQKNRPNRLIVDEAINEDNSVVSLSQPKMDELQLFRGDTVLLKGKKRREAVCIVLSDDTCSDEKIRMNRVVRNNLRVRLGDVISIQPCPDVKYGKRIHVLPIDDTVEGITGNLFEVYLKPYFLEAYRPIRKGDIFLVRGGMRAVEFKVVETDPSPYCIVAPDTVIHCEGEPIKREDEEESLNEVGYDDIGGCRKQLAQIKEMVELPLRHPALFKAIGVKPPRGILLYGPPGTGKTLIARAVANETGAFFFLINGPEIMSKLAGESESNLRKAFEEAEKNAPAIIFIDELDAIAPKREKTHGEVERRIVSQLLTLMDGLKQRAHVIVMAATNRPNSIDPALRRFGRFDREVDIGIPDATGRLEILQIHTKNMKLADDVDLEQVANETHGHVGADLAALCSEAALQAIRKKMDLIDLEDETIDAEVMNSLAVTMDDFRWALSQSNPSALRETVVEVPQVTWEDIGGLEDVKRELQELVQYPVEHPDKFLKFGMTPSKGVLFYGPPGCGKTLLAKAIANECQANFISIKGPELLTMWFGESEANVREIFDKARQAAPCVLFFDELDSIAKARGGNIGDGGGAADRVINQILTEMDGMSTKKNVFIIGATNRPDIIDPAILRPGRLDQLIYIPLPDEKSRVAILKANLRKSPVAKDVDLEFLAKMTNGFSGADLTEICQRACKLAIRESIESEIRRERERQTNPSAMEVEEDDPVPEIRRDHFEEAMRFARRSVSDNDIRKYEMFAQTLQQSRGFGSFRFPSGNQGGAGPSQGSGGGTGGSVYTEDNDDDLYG
ROMK primary – ROMK potassium channel modulators, primary screen, cell-based, thallium flux, MLSMR library. ATP-sensitive inward rectifier potassium channel 1 (Homo sapiens), P48048. Tet-inducible ROMK, thallium flux fluorescence; actives lie on both sides. B-score at 10 µM. 2% of 130,000 active. AID 1918, 2009;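 active means signal ratio slope over the read window, or its plate-corrected B-score, at least 3 SD from the plate mean, either direction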;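 further: B-score of the F/F0 ratio slope over 7 to 12 s after thallium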
HCT116 bCat-KO – primary screen for growth suppressors in beta-catenin knockout HCT116 cells (colon tumor, human); HCT116 beta-catenin knockout viability, CellTiter-Glo, 60 h; hits give low values; viability, % at 10 µM; 1.5% of 140,000 active;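 active means viability at or under a set limit, the compound median less 4 SD, cut at about 6% in these data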;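 further: 0% = Hyamine 1622 control at 20 µM and 100% = untreated cell control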
Insulin prom inh – inhibitors of insulin promoter-driven GFP, primary screen, imaging, TRM-6 cells (human fetal islet line), eGFP reporter, cell count; AID 1273, 2008; 0.9% of 130,000 active; reporter expression induced with tamoxifen; inhibition, % at 2 µM;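 active means inhibition above the mean plus 3 SD, with well images judged a real hit on visual review, cut at about 60% in these data, passing the limit was not always enough; inconclusive means inhibition over the cutoff but images rejected on review; inactive means inhibition not above the cutoff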
The depositor's hits bear a star; ? = inconclusive; nt = no result given.

SMILES	HCT116 PTEN-null	Lmaj promast	p97 ATPase inh	ROMK primary	HCT116 bCat-KO	Insulin prom inh
Cc1ccc(C(=O)Nc2ccc([N+](=O)[O-])cn2)o1	97	21	-6	1.2	83	17
O=C(Nc1cccc(Cl)c1)N(CCN1CCOCC1)Cc1ccccc1F	88	1	1	-1.3	94	-17
CNS(=O)(=O)c1ccc(N2CCCC2)c([N+](=O)[O-])c1	nt	-2	4	0.49	nt	nt
Cc1ccc(S(=O)(=O)NCCC(=O)Nc2cccc(Cl)c2)cc1	101	52*	2	nt	97	-57
O=C(CN1CCCCC1)Nc1ccc(F)c(Cl)c1	94	-6	3	-1.8	92	-30
Cn1c(NC(=O)c2ccccc2NC(=O)C(C)(C)C)nc2ccccc21	35	77*	2	nt	39	nt
Cc1ccccc1C1C(C#N)=C2N=C(N)c3ccccc3N2C2=C1C(=O)CCC2 (stereo unspecified)	nt	nt	8	0.0014	nt	nt
COc1ccc(NC(=O)N2CCN(c3nc(-c4cccc(OC)c4)cs3)CC2)cc1	51	79*	13	-0.65	53	43
COc1ccccc1N1CCN(C(CNS(=O)(=O)c2ccc(C)cc2)c2cccnc2)CC1 (stereo unspecified)	72	96*	-6	0.21	73	-76
CCOC(=O)c1c(/N=C/N(C)C)sc(/C=N/Nc2ccccc2)c1-c1ccccc1	89	95*	1	-0.24	83	25
COc1cc(/C=N/NC(=S)Nc2cccc(S(=O)(=O)N(C)C)c2)ccc1O	76	67*	6	0.0065	89	54
O=C(NC1CCCC1)C(c1ccc(F)cc1)N(Cc1ccc(F)cc1)C(=O)CCl (stereo unspecified)	81	100*	2	-1.4	83	11
Cc1c(Br)c([N+](=O)[O-])nn1CCCC(=O)N1CCN(c2ccccc2)CC1	100	70*	-1	-0.39	95	-22
O=C(Cc1ccccc1)NC1(Cc2ccc(O)cc2)CCCCC1	nt	18	0	-0.21	nt	53
Cc1c(C(=O)N2CCCCC2)nn(-c2ccc(Cl)cc2)c(=O)c1C#N	nt	6	0	0.76	nt	-71
Cc1ccc(NC(=O)Nc2cccc([N+](=O)[O-])c2)cc1F	7	53*	4	nt	14	nt
CCN1CCN(C(=O)c2ccccc2N(Cc2ccccc2)S(=O)(=O)c2ccc(OC)cc2)CC1	nt	nt	0	nt	nt	nt
C=CCc1cc(/C=N/NC(=O)CSc2nnc(CCCc3ccc(OC)cc3)o2)cc(OC)c1O	92	0	0	0.52	90	-4
COC(=O)c1cc(=O)n(CCc2ccccc2)c(=Nc2ccc(F)cc2)s1	8	90*	-6	nt	10	nt
CCOC(=O)CSc1nc(=O)n2cc(C)ccc2n1	nt	-9	4	-0.72	nt	62
COCCNc1oc(-c2cccs2)nc1S(=O)(=O)c1ccc(C)cc1	nt	5	-1	-0.0034	nt	0
CC1(C)C2CCC1(C)C(OCCNCCOC(=O)Nc1ccccc1)C2 (stereo unspecified)	nt	nt	-10	-0.081	nt	nt
C/C(=N\NC(=O)Cn1ccc(C(F)(F)F)n1)c1ccco1	nt	-4	-3	0.54	nt	50
CN1COc2ccc3ccccc3c2C1	nt	9	5	0.66	nt	38
O=C(c1ccccc1Cl)N1CCNCC1	84	0	-4	1.4	88	23
SMILES	HCT116 PTEN-null	Lmaj promast	p97 ATPase inh	ROMK primary	HCT116 bCat-KO	Insulin prom inh
O=Cc1c(Cl)nc2ccccn2c1=O	nt	nt	9	-0.41	nt	nt
COc1ccccc1NC(=O)CSC1=NCCN1	86	-3	2	0.064	84	-38
COc1ccc(-n2c(NC(=O)c3ccc(Br)o3)c(C#N)c3nc4ccccc4nc32)cc1	91	-11	13	nt	95	16
CCN(CC)CCC(=O)c1ccc(F)cc1	nt	80*	6	-0.025	nt	nt
O=C(Nc1cccc(Cl)c1)N1CCC(CO)(CCOc2ccccc2)CC1	nt	6	2	0.68	nt	nt
COC(=O)C1CCN(CC(=O)Nc2ccccc2Sc2ccccc2)CC1	nt	52*	-4	0.0093	nt	nt
Cc1nnc2c(Oc3ccccc3)nc3ccccc3n12	92	0	3	nt	83	-131
COc1ccc(-n2nnc3c(SCC(=O)NCC4CCCO4)ncnc32)cc1 (stereo unspecified)	13	75*	-3	-1	8	-43
Cc1cccc(NC(=O)C2(C)CC3c4ccccc4C2c2ccccc23)c1C (stereo unspecified)	71	71*	3	nt	76	nt
COc1ccc(N2CCN(CCCNC(=O)c3cc4sccc4n3C)CC2)cc1	69	81*	-4	nt	68	29
COc1ccc(S(=O)(=O)N2Cc3ccccc3CC2C(=O)Nc2nccs2)cc1OC (stereo unspecified)	81	8	4	nt	86	-32
COc1ccc(CCNC(=O)CSc2nc3[nH]ncc3c(=O)n2-c2ccc(C)c(Cl)c2)cc1OC	nt	24	-5	-0.064	nt	-50
C=CCOc1ccc(Br)cc1CNC(C)(C)CO	nt	2	7	nt	nt	nt
CCCn1c(Nc2ccccc2)nc2ccccc21	102	7	4	0.15	92	-10
Cc1cccc(OCCCC(=O)NCc2ccco2)c1	96	1	2	nt	101	nt
COc1ccc(C2SCCN2C(=S)Nc2cccc(C(F)(F)F)c2)cc1 (stereo unspecified)	67	96*	0	nt	78	-122
Cc1c(/C=N/NC(=O)CNc2ccccc2)c2ccccn2c1C(=O)c1ccncc1	58	100*	5	nt	56	nt
Cc1ccc(N/N=C(\Cc2nc3ccccc3[nH]2)c2ccccc2)cc1	14	88*	6	0.19	16	-177
CCNC(=S)N(Cc1cc2cccc(C)c2[nH]c1=O)C1CCCC1	92	97*	4	-0.76	96	24
O=C(O)COCc1nc2ccccc2[nH]1	95	-8	2	nt	97	nt
CCOC(=O)c1cc(-c2ccncc2)nc2c1c(C)nn2-c1ccccn1	61	100*	2	-0.043	60	0
COc1ccc(/C=N/NC(=O)Cn2cnc3ccccc3c2=O)cc1OC	107	-3	4	-0.72	89	43
CCOc1ccc(N2C(=O)/C(=C/c3cccs3)N(C)C2=S)cc1	80	14	4	nt	62	0
O=C1CN(C(=O)c2ccc(Br)o2)C(c2ccccc2)c2cc(F)ccc2N1 (stereo unspecified)	70	92*	0	nt	82	nt
O=C(/C=C/c1ccccc1F)c1cccc([N+](=O)[O-])c1	2.6*	29	7	-0.3	3.2*	50
